# In the supplement of paper PMC3334620:
# Over roughly 33,000 sequences, “E-score (-0.5 to 0.5)” has its median near -0.016; the highest 2% begin near 0.32. The list comes from a sample in which the highest values are over-represented; it also holds similar and randomly drawn sequences.
# Molecular target: T1, Stp1 (UniProt B3LFK1)
# T1 sequence: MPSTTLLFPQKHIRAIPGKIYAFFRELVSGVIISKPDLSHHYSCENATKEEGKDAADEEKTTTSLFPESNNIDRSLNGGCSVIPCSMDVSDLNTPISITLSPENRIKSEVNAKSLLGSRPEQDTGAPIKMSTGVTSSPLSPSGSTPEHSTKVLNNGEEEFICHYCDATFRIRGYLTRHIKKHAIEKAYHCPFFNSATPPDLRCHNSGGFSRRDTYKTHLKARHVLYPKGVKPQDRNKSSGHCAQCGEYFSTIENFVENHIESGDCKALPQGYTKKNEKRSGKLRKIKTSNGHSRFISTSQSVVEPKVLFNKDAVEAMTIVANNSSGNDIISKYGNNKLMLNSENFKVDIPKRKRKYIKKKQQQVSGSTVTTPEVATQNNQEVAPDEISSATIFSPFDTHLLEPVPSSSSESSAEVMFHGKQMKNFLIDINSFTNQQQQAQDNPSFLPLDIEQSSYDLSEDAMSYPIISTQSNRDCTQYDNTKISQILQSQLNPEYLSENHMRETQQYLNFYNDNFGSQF
# Test: PBM E-score (8-mer binding enrichment) (E-score (-0.5 to 0.5)); higher = stronger / more preferred TF binding
# Settings: protein concentration: 200 nM; construct: GST-full length
# Method: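 Universal 'all 10-mer' protein binding microarrays (Agilent AMADID 015681) probed with GST-tagged S. cerevisiae TFs (full-length or DBD) made by in vitro transcription/translation (PURExpress), about 100-200 nM. Bound TF was detected with fluorescent anti-GST. Each ungapped 8-mer (which stands for itself and its reverse complement) is scored by the PBM enrichment score (E-score), a modified Wilcoxon-Mann-Whitney statistic from -0.5 to +0.5, computed with the Universal PBM Analysis Suite. Scale: above 0.35 generally sequence-specific binding.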
row,Sequence,PBM E-score
1,AGGTGCGG,0.189
2,CGCCCCGC,0.221
3,AGAACGGG,-0.129
4,CAGATTGC,0.057
5,CCCGTACC,0.191
6,ACGAGGTA,-0.0774
7,CGTGTGGA,0.016
8,CTTTTCGA,0.174
9,AGACCATC,-0.131
10,AAGGCATC,0.292
11,ATCTTAAA,-0.0445
12,AAGTGACG,-0.00161
13,ACCGCGCT,0.077
14,GCGTACAA,0.167
15,ATGCCTTG,0.274
16,TACTGCGA,-0.159
17,AAAGGGGG,-0.423
18,ATAGGGAC,-0.211
19,AAGGCGAA,0.197
20,GTTGGCAA,0.0689
21,ATACGGCA,0.483
22,CGATAATC,-0.128
23,ACCGTGCT,-0.133
24,GCATTGGC,-0.0163
25,AGGGGGCG,-0.0306
26,AGCCGCAT,0.452

row,Sequence,PBM E-score
1,ACCGTCCC,-0.184
2,GCGGCTAC,0.305
3,CAAGATCA,0.101
4,AGGTAAGC,-0.118
5,GACGCGGC,0.466
6,CGGCACGA,0.459
7,CGAGGGAC,-0.245
8,GCGCTGCA,0.232
9,ACCATCAA,-0.149
10,ATTACTTC,-0.0579
11,GTGAGCAC,-0.066
12,ACGGCATA,0.45
13,AGTAGACA,0.0181
14,ATTGATTC,0.265
15,CTAGAGAA,0.23
16,ATCTATTG,0.0947
17,ATACCGCC,0.1
18,CGCCGCCG,0.402
19,GCCGTGGA,0.402
20,CCCGTCCA,-0.00501
21,AGTTTGTC,-0.0407
22,CTGGAGTC,-0.362
23,GCCATACC,-0.0417
24,CATATATA,0.256
25,CTATATTA,0.177
26,CGCCGCCA,0.154

row,Sequence,PBM E-score
1,CGAGGAGA,-0.162
2,CCCGTGGA,-0.0712
3,CTGCGGTA,0.0752
4,GCACGAAC,0.101
5,CCGCGCCC,0.279
6,CGGCGGGA,0.207
7,CGCGCCCA,0.213
8,GCACGGCC,0.415
9,GGCCGCAA,0.131
10,AGGCCTCC,-0.164
11,CAATTAGG,0.104
12,CCATCCAA,0.0222
13,GCGCCCTA,0.342
14,ACAGCGCC,0.249
15,TGGCTTAA,0.193
16,CGGTAAGA,0.0116
17,AGGCGTAC,0.137
18,AGATCCTG,-0.32
19,CGGCTCTC,0.334
20,ATTGTGCG,0.161
21,GCGAGGCA,0.439
22,CGCCGTTC,0.464
23,CACCCAGA,-0.257
24,TGGACAAA,-0.0269
25,ATGCCGAG,0.31
26,CGGCTCAA,0.351

row,Sequence,PBM E-score
1,AAGCGGCG,0.458
2,CTGCACTC,0.109
3,ATCTTTGC,0.262
4,ACGGCAAC,0.455
5,CGAGGCAA,0.359
6,AATTGCCG,0.341
7,CTAGAAAA,-0.0127
8,CAGTCAAC,-0.139
9,GATGCCGC,0.466
10,ACGACCGT,-0.11
11,ACGAGGCC,0.016
12,TCGTGGCA,0.102
13,GAAGCCGC,0.393
14,ACGCGGTA,0.0505
15,CTCTGGTA,-0.177
16,ACAAACGC,0.252
17,CAAACGCC,0.258
18,CTCAATTC,0.0345
19,GGCGCGTA,0.186
20,CATCTCAG,-0.0765
21,ATGGCACG,0.354
22,ATGGCAAC,0.289
23,GCGATGCA,-0.156
24,CGGAAACA,-0.0866
25,AGCGGCGC,0.452
26,AGTGTGGC,0.068

row,Sequence,PBM E-score
1,CGCGAGGC,0.421
2,GAGCCGAA,0.232
3,ATGCGGCG,0.485
4,CCTCCAGA,0.0135
5,CTAAACGA,0.0761
6,ACGGGTTG,-0.0319
7,GCGCGGCC,0.4
8,ATACGGGC,-0.0186
9,AGCGCCTC,0.389
10,GAAAGGCA,0.376
11,ATTTCGCG,0.177
12,AGGGTCGC,0.0437
13,ACATGCCT,0.066
14,ATGCGGGC,0.0547
15,TGCAGGCA,-0.105
16,CGCCTCGC,0.394
17,ATTCGAAT,0.0494
18,CATCGCGG,0.0513
19,AGCGGCCC,-0.00454
20,GAAACGGC,0.462
21,CAGCGAAA,-0.0495
22,ACAAGGCG,0.38
23,AACGGCCA,0.214
24,ATACAGAC,-0.0347
25,CCTGGGCC,-0.181
26,GGAGCACC,-0.188

row,Sequence,PBM E-score
1,AACGCATG,-0.0148
2,GTGCCGAA,0.322
3,AGGCATCC,-0.0829
4,CATTGCGC,0.0607
5,TACACACA,0.202
6,GTGCCTGA,-0.105
7,CGCGCGGA,0.256
8,GTGCCTTA,0.367
9,CCCGCGTA,-0.0603
10,AGTAGTCG,-0.0173
11,ATCTTGAG,-0.0881
12,AATGCGGG,0.174
13,TCCGTGCA,0.258
14,AGGCGGCA,0.369
15,CCGTTCCA,0.243
16,CAATAAAG,0.217
17,AGATCCAA,0.0566
18,CAACGGTA,-0.266
19,ATCGGCGG,0.262
20,GTGCGGGA,0.041
21,ACTGGTCA,-0.105
22,CTGCGCCA,0.106
23,AAGGCGGT,0.105
24,CAGGATTC,-0.173
25,ATATCTAA,0.0738
26,CACGGCTG,0.363

row,Sequence,PBM E-score
1,AGGCGAGA,-0.0565
2,GGCGCGCC,0.423
3,AGACGGAA,0.106
4,CCATGAGA,-0.118
5,ATTTCGCC,0.336
6,GACGGCTA,0.235
7,ACGTACGC,-0.023
8,TCGTGCCA,0.177
9,AACCGTAT,-0.0259
10,CCGGCAGC,-0.063
11,CTATGCTA,-0.0393
12,AGGCGCTA,0.358
13,ACGGTCTC,-0.041
14,CCGCCGCG,0.437
15,CACAAGCA,-0.0847
16,CCATGCCG,0.336
17,CCCGCAGA,0.06
18,ATGCAGGA,-0.258
19,TCCGTCCA,-0.122
20,AGGGATTG,-0.0197
